# In all, about 5,500 compounds went through this assay and about 2,000 (36%) were called active. Another 18% or so got no clear call; they are omitted. The list shows a part of the results. Values without a mark were called inactive. Rule as the data show it: active = normalized growth mostly below about 0.91 (no sharp cut-off); inconclusive = no clear call, values can overlap the other calls; inactive = mostly above about 0.92.
# Assay: chemical genetic growth profiling, strain panel (AID 1159580);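 also: tested at 20 µM; growth read once vehicle control cultures reached saturation at 30 °C; 1 = growth at the plate median or of vehicle wells; lower values mean less growth of the strain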
# Settings: growth OD
# [1] = S. cerevisiae deletion strains, locus YAL013W, strain DEP1, hits give low values
# [2] = S. cerevisiae deletion strains, locus YBR229C, strain ROT2, hits give low values
# [3] = S. cerevisiae deletion strains, locus YDL101C, strain DUN1, hits give low values
# [4] = S. cerevisiae deletion strains, locus YDR150W, strain NUM1, hits give low values
# [5] = S. cerevisiae deletion strains, locus YEL061C, strain CIN8, hits give low values
# [6] = S. cerevisiae deletion strains, locus YGR078C, strain PAC10, hits give low values
# [7] = S. cerevisiae deletion strains, locus YHR030C, strain SLT2, hits give low values
# [8] = S. cerevisiae deletion strains, locus YHR087W, strain rtc3, hits give low values
# [9] = S. cerevisiae deletion strains, locus YJR043C, strain POL32, hits give low values
# [10] = S. cerevisiae deletion strains, locus YJR075W, strain HOC1, hits give low values
# [11] = S. cerevisiae deletion strains, locus YKL190W, strain CNB1, hits give low values
# [12] = S. cerevisiae deletion strains, locus YLR039C, strain RIC1, hits give low values
# [13] = S. cerevisiae deletion strains, locus YLR058C, strain SHM2 (second series), hits give low values
# [14] = S. cerevisiae deletion strains, locus YLR085C, strain ARP6, hits give low values
# [15] = S. cerevisiae deletion strains, locus YLR262C, strain YPT6, hits give low values
# [16] = S. cerevisiae deletion strains, locus YML094W, strain GIM5, hits give low values
# [17] = S. cerevisiae deletion strains, locus YMR219W, strain ESC1, hits give low values
# [18] = S. cerevisiae deletion strains, locus YMR263W, strain SAP30, hits give low values
# [19] = S. cerevisiae deletion strains, locus YNL153C, strain GIM3, hits give low values
# [20] = S. cerevisiae deletion strains, locus YNL298W, strain CLA4 (second series), hits give low values
# [21] = S. cerevisiae deletion strains, locus YNL322C, strain KRE1, hits give low values
# [22] = S. cerevisiae deletion strains, locus YNR030W, strain Alg12, hits give low values
# [23] = S. cerevisiae deletion strains, locus YPL055C, strain LGE1, hits give low values
# [24] = S. cerevisiae deletion strains, locus YPL241C, strain CIN2, hits give low values
# [25] = S. cerevisiae deletion strains, locus YPR135W, strain CTF4, hits give low values
# [26] = S. cerevisiae strains, strain wild type, hits give low values
# [27] = S. cerevisiae deletion strains, locus YAL040C, strain CLN3, hits give low values
# [28] = S. cerevisiae deletion strains, locus YER002W, strain NOP16, hits give low values
# [29] = S. cerevisiae deletion strains, locus YNL175C, strain NOP13, hits give low values
# [30] = S. cerevisiae deletion strains, locus YNL197C, strain WHI3, hits give low values
# [31] = S. cerevisiae deletion strains, locus YNL224C, strain SQS1, hits give low values
# [32] = S. cerevisiae deletion strains, locus YOR083W, strain WHI5 (second series), hits give low values
smiles,measurement,setting,value
CC(C)(C)c1nccc(-c2nn(-c3ccc(F)cc3)ccc2=O)n1,normalized growth,[1],0.991
same,normalized growth,[2],0.988
same,normalized growth,"S. cerevisiae deletion strains, locus YCL061C, strain MRC1, hits give low values",1.02
same,normalized growth,[3],1.03
same,normalized growth,"S. cerevisiae deletion strains, locus YDL134C, strain PPH21, hits give low values",0.994
same,normalized growth,[4],0.9
same,normalized growth,[5],1.01
same,normalized growth,[6],1.01
same,normalized growth,[7],1.02
same,normalized growth,[8],0.985
same,normalized growth,"S. cerevisiae deletion strains, locus YJL187C, strain SWE1, hits give low values",1.03
same,normalized growth,[9],1
same,normalized growth,[10],1.03
same,normalized growth,[11],1.01
same,normalized growth,[12],0.99
same,normalized growth,[13],1
same,normalized growth,[14],1.15
same,normalized growth,[15],0.974
same,normalized growth,[16],1
same,normalized growth,[17],1
same,normalized growth,[18],0.995
same,normalized growth,[19],1.02
same,normalized growth,[20],1.03
same,normalized growth,[21],1
same,normalized growth,[22],0.999
same,normalized growth,"S. cerevisiae deletion strains, locus YOL006C, strain TOP1, hits give low values",1.09
same,normalized growth,[23],0.949
same,normalized growth,[24],1.04
same,normalized growth,[25],0.869
same,normalized growth,[26],0.99
Brc1ccc2[nH]c3c(c2c1)CCC3,normalized growth,"S. cerevisiae deletion strains, locus YAR019C, strain CDC15, hits give low values",0.954
same,normalized growth,"S. cerevisiae deletion strains, locus YBL105C, strain PKC1, hits give low values",0.955
same,normalized growth,"S. cerevisiae deletion strains, locus YBR135W, strain CKS1, hits give low values",0.934
same,normalized growth,"S. cerevisiae deletion strains, locus YBR136W, strain MEC1, hits give low values",0.945
same,normalized growth,"S. cerevisiae deletion strains, locus YBR160W, strain CDC28, hits give low values",0.949
same,normalized growth,"S. cerevisiae deletion strains, locus YDL017W, strain CDC7, hits give low values",0.962
same,normalized growth,"S. cerevisiae deletion strains, locus YDL028C, strain MPS1, hits give low values",0.937
same,normalized growth,[3],0.966
same,normalized growth,"S. cerevisiae deletion strains, locus YDL108W, strain KIN28, hits give low values",0.932
same,normalized growth,"S. cerevisiae deletion strains, locus YDL132W, strain cdc53, hits give low values",0.962
same,normalized growth,"S. cerevisiae deletion strains, locus YDL214C, strain PRR2, hits give low values",0.69 (active)
same,normalized growth,"S. cerevisiae deletion strains, locus YDR052C, strain DBF4, hits give low values",0.975
same,normalized growth,"S. cerevisiae deletion strains, locus YDR054C, strain cdc34, hits give low values",0.97
same,normalized growth,"S. cerevisiae deletion strains, locus YDR226W, strain ADK1, hits give low values",0.96
same,normalized growth,"S. cerevisiae deletion strains, locus YDR477W, strain SNF1, hits give low values",0.712
same,normalized growth,"S. cerevisiae deletion strains, locus YER123W, strain YCK3, hits give low values",0.609 (active)
same,normalized growth,"S. cerevisiae deletion strains, locus YER133W, strain GLC7, hits give low values",0.668 (active)
same,normalized growth,"S. cerevisiae deletion strains, locus YFL009W, strain cdc4, hits give low values",0.946
same,normalized growth,"S. cerevisiae deletion strains, locus YFL029C, strain CAK1, hits give low values",0.942
same,normalized growth,"S. cerevisiae deletion strains, locus YFR003C, strain YPI1, hits give low values",0.952
same,normalized growth,"S. cerevisiae deletion strains, locus YFR019W, strain FAB1, hits give low values",0.759 (active)
same,normalized growth,"S. cerevisiae deletion strains, locus YFR028C, strain CDC14, hits give low values",0.969
same,normalized growth,"S. cerevisiae deletion strains, locus YGR040W, strain KSS1, hits give low values",0.716
same,normalized growth,"S. cerevisiae deletion strains, locus YGR052W, strain FMP48, hits give low values",0.595 (active)
same,normalized growth,"S. cerevisiae deletion strains, locus YGR092W, strain DBF2, hits give low values",0.621
same,normalized growth,[7],0.344 (active)
same,normalized growth,"S. cerevisiae deletion strains, locus YHR079C, strain IRE1, hits give low values",0.151 (active)
same,normalized growth,"S. cerevisiae deletion strains, locus YHR082C, strain KSP1, hits give low values",0.587 (active)
same,normalized growth,"S. cerevisiae deletion strains, locus YHR205W, strain SCH9, hits give low values",0.666
same,normalized growth,"S. cerevisiae deletion strains, locus YIL147C, strain SLN1, hits give low values",0.947
same,normalized growth,"S. cerevisiae deletion strains, locus YJL095W, strain BCK1, hits give low values",0.467 (active)
same,normalized growth,"S. cerevisiae deletion strains, locus YJL128C, strain PBS2, hits give low values",0.915
same,normalized growth,"S. cerevisiae deletion strains, locus YJL157C, strain FAR1, hits give low values",0.74
same,normalized growth,"S. cerevisiae deletion strains, locus YJR016C, strain ILV3, hits give low values",0.946
same,normalized growth,"S. cerevisiae deletion strains, locus YJR066W, strain TOR1 (second series), hits give low values",0.67
same,normalized growth,"S. cerevisiae deletion strains, locus YJR066W, strain TOR1, hits give low values",0.541
same,normalized growth,"S. cerevisiae deletion strains, locus YKL048C, strain ELM1, hits give low values",0.769 (active)
same,normalized growth,"S. cerevisiae deletion strains, locus YKL067W, strain YNK1, hits give low values",0.723 (active)
same,normalized growth,"S. cerevisiae deletion strains, locus YKL101W, strain HSL1, hits give low values",0.747
same,normalized growth,"S. cerevisiae deletion strains, locus YKL193C, strain SDS22, hits give low values",0.937
same,normalized growth,"S. cerevisiae deletion strains, locus YKL203C, strain TOR2, hits give low values",0.762
same,normalized growth,"S. cerevisiae deletion strains, locus YLR113W, strain HOG1, hits give low values",0.44 (active)
same,normalized growth,"S. cerevisiae deletion strains, locus YLR133W, strain CKI1, hits give low values",0.805
same,normalized growth,"S. cerevisiae deletion strains, locus YLR403W, strain SFP1, hits give low values",0.757
same,normalized growth,"S. cerevisiae deletion strains, locus YML070W, strain DAK1, hits give low values",0.651 (active)
same,normalized growth,"S. cerevisiae deletion strains, locus YMR001C, strain CDC5, hits give low values",0.94
same,normalized growth,"S. cerevisiae deletion strains, locus YMR205C, strain PFK2 (second series), hits give low values",0.784
same,normalized growth,"S. cerevisiae deletion strains, locus YMR277W, strain FCP1, hits give low values",0.948
same,normalized growth,"S. cerevisiae deletion strains, locus YNL006W, strain LST8, hits give low values",0.938
same,normalized growth,"S. cerevisiae deletion strains, locus YNL020C, strain ARK1, hits give low values",0.795
same,normalized growth,"S. cerevisiae deletion strains, locus YNL161W, strain CBK1, hits give low values",0.942
same,normalized growth,"S. cerevisiae deletion strains, locus YNL183C, strain NPR1, hits give low values",0.519 (active)
same,normalized growth,"S. cerevisiae deletion strains, locus YNL207W, strain RIO2, hits give low values",0.926
same,normalized growth,"S. cerevisiae deletion strains, locus YNL222W, strain SSU72, hits give low values",0.936
same,normalized growth,"S. cerevisiae deletion strains, locus YNL307C, strain MCK1 (second series), hits give low values",0.695
same,normalized growth,"S. cerevisiae deletion strains, locus YOL078W, strain AVO1, hits give low values",0.942
same,normalized growth,"S. cerevisiae deletion strains, locus YOL136C, strain PFK27, hits give low values",0.625 (active)
same,normalized growth,"S. cerevisiae deletion strains, locus YOR061W, strain CKA2, hits give low values",0.76
same,normalized growth,"S. cerevisiae deletion strains, locus YOR119C, strain RIO1, hits give low values",0.729
same,normalized growth,"S. cerevisiae deletion strains, locus YOR231W, strain MKK1, hits give low values",0.56 (active)
same,normalized growth,"S. cerevisiae deletion strains, locus YOR329C, strain SCD5, hits give low values",0.948
same,normalized growth,"S. cerevisiae deletion strains, locus YPL031C, strain PHO85, hits give low values",0.647 (active)
same,normalized growth,"S. cerevisiae deletion strains, locus YPL153C, strain RAD53, hits give low values",0.653 (active)
same,normalized growth,"S. cerevisiae deletion strains, locus YPL204W, strain HRR25, hits give low values",0.642 (active)
same,normalized growth,"S. cerevisiae deletion strains, locus YPL209C, strain IPL1, hits give low values",0.938
same,normalized growth,"S. cerevisiae deletion strains, locus YPL256C, strain CLN2, hits give low values",0.472 (active)
same,normalized growth,"S. cerevisiae deletion strains, locus YPR025C, strain CCL1, hits give low values",0.94
same,normalized growth,"S. cerevisiae deletion strains, locus YPR106W, strain ISR1, hits give low values",0.94
same,normalized growth,"S. cerevisiae deletion strains, locus YPR111W, strain DBF20, hits give low values",0.945
same,normalized growth,"S. cerevisiae deletion strains, strain NNK1, hits give low values",0.926
same,normalized growth,"S. cerevisiae deletion strains, strain TSCII, hits give low values",0.931
O=C1Cc2c([nH]c3ccc(Br)cc23)-c2ccccc2N1,normalized growth,[27],0.964
same,normalized growth,"S. cerevisiae deletion strains, locus YCL061C, strain MRC1 (second series), hits give low values",0.991
same,normalized growth,[4],0.989
same,normalized growth,"S. cerevisiae deletion strains, locus YDR363W, strain ESC2, hits give low values",1.03
same,normalized growth,[28],1.01
same,normalized growth,[10],1.06
same,normalized growth,[29],0.984
same,normalized growth,[30],0.988
same,normalized growth,[31],0.998
same,normalized growth,[32],0.976
same,normalized growth,[24],0.985
COc1ccc2[nH]c3c(c2c1)CCNC3,normalized growth,[27],0.974
same,normalized growth,[28],1.02
same,normalized growth,"S. cerevisiae deletion strains, locus YGR229C, strain SMI1, hits give low values",1.05
same,normalized growth,[10],1.01
same,normalized growth,"S. cerevisiae deletion strains, locus YNL128W, strain TEP1, hits give low values",0.996
same,normalized growth,[19],0.983
same,normalized growth,[29],0.985
same,normalized growth,[30],0.983
same,normalized growth,[31],1.01
same,normalized growth,[32],0.996
same,normalized growth,[23],1
same,normalized growth,[24],0.981
Cc1ccc2[nH]c3c(c2c1)CCCC3,normalized growth,[1],0.853 (active)
same,normalized growth,[2],0.544 (active)
same,normalized growth,[3],0.778 (active)
same,normalized growth,[4],0.911
same,normalized growth,[5],0.738 (active)
same,normalized growth,[6],0.781 (active)
same,normalized growth,[7],0.377 (active)
same,normalized growth,[8],0.762 (active)
same,normalized growth,[9],0.869 (active)
same,normalized growth,[10],0.636 (active)
same,normalized growth,[11],0.989
same,normalized growth,[12],0.259 (active)
same,normalized growth,[13],0.867 (active)
same,normalized growth,[14],0.696 (active)
same,normalized growth,[15],0.224 (active)
same,normalized growth,[16],0.664 (active)
same,normalized growth,[17],0.828 (active)
same,normalized growth,[18],0.867 (active)
same,normalized growth,[19],0.807 (active)
same,normalized growth,[20],0.578 (active)
same,normalized growth,[21],0.949
same,normalized growth,[22],0.669 (active)
same,normalized growth,[23],0.822 (active)
same,normalized growth,[24],0.722 (active)
same,normalized growth,[25],0.477 (active)
same,normalized growth,[26],0.904 (active)

# Reference: PubChem BioAssay AID1159580 (chemical genetic matrix, 2015)
